This passage reports Potency results from PubChem BioAssay (NCATS).

Inconclusive results are not listed. The source made the active and inactive calls. Calls come from the whole dose curve; as a rule, active = well fitted cell-killing curve with a large enough effect; inconclusive = small, poorly fitted or top-dose-only effect, or effect the other way; inactive = no such curve, though single readings can be large or run the other way.
Potency is the fitted concentration of half-maximal effect.

A short description of this assay: Quantitative High-Throughput drug screen in 47 multiple myeloma cell lines against the NCATS MIPE library collection: OPM2_DSMZ cell viability assay (AID 1919872). Note: nearly all actives have a fitted effect of over 30% in size. The conditions noted are these: OPM2 myeloma viability, CellTiter-Glo ATP luminescence, 48 h; series mostly up to 45.8 µM. In outline:
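Inhibition of cell viability is measured here. Each line was plated at 500 cells per well, treated with MIPE 4.0 drugs, kept 48 hours at 37C, then assayed for ATP content by CellTiter-Glo luminescence.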
Regarding `CC=C1NC(=O)[C@H]2CSSCCC=C[C@H](CC(=O)N[C@H](C(C)C)C(=O)N2)OC(=O)[C@H](C(C)C)NC1=O`, the Potency is 29.6 nM (active).
On to `COCCn1c2c([n+](Cc3cnccn3)c1C)C(=O)c1ccccc1C2=O`, for which the Potency is 59 nM (active).
The same measure for `CCc1c2c(nc3ccc(O)cc13)-c1cc3c(c(=O)n1C2)COC(=O)[C@]3(O)CC`: 1180 nM (active).
The result for `CCC[C@H](NC(=O)C(C#N)=Cc1cccc(Br)n1)c1ccccc1` reads 5260 nM (active); that for `CC(NCc1ccc2c(c1)nc(NC(=O)c1ccc(-c3cn[nH]c3)s1)n2CC(C)(C)O)C(C)(C)C` (stereo not drawn), 1050 nM (active); that for `CNC(=O)c1c(F)cccc1Nc1nc(Nc2cc3c(cc2OC)CCN3C(=O)CN(C)C)nc2[nH]ccc12`, 11800 nM (active).
Turning to `CC(C)CC(=O)Nc1n[nH]c2c1CN(C(=O)C1CCN(C)CC1)C2(C)C`, the Potency is 2350 nM (active).
Consider `COc1cc(=C2C=c3ccccc3=N2)[nH]c1=Cc1[nH]c(C)cc1C`, for which the Potency was 4180 nM (active).
The same measure for `Nc1nc(Nc2ccc(S(N)(=O)=O)cc2)nn1C(=O)c1c(F)cccc1F`: 14800 nM (active); for `NC(=O)c1c(OCc2c(F)cc(Br)cc2F)nsc1NC(=O)NCCCCN1CCCC1`: 20900 nM (active).
Regarding `Nc1cc(C(F)(F)F)c(-c2cc(N3CCOCC3)nc(N3CCOCC3)n2)cn1`, the Potency was 2640 nM (active).
Turning to `O=C(Nc1cn[nH]c1-c1nc2ccc(CN3CCOCC3)cc2[nH]1)NC1CC1`, the Potency is 4690 nM (active).
As to `C[C@@]12O[C@@H](C[C@]1(O)CO)n1c3ccccc3c3c4c(c5c6ccccc6n2c5c31)CNC4=O`, the Potency is 1480 nM (active).
